In ChEMBL document CHEMBL4513216, “Probing the Open Global Health Chemical Diversity Library for Multistage-Active Starting Points for Next-Generation Antimalarials” (ACS Infect Dis, 2020):
The campaign covered roughly 69,000 compounds. About 8,600 (12%) showed an effect of 50% or more. This excerpt belongs to a sample that is enriched for strong results.

tested on: Plasmodium berghei; assay: Screen against P. berghei liver stage (PbLuc), transformed with Luciferase, at 10uM; type: functional, HepG2; conditions: tested at 10 uM

| Compound | INHIBITION [%] |
| --- | --- |
| CC1=Nc2c(c(=O)[nH]n2C(C)C)C(c2cccc(OC(F)F)c2)S1 (stereo unspecified) | -28.4 |
| CCc1cnc(N)nc1NCCN1CCCCC1 | 5.14 |
| CCn1c(C2CCCN(Cc3cc(C)cc(C)c3)C2)nn(C)c1=O (stereo unspecified) | -17.8 |
| COc1ccc2c(C)c(C(=O)NC3CCN(S(C)(=O)=O)CC3)oc2c1 | -112 |
| CSc1nnc(C2CCN(C(=O)N3CCCC3)CC2)n1C | 16.185 |
| CC(C)c1ccc(CNC(C)c2ccc(S(C)(=O)=O)cc2)cc1 (stereo unspecified) | 6.39 |
| COCCn1ccnc1C1CCCN(c2ncnc3c2CCC3)C1 (stereo unspecified) | 57.5 |
| CN(C)CC(=O)N1CCO[C@@H]2CC(COCc3ccncc3)C[C@H]21 (stereo partly specified) | 11.3 |
| COCCN1CCC2(CC1)CC(NC(=O)C(C)C)c1ccccc1O2 (stereo unspecified) | 55.5 |
| CC1c2ncc(CN3CCN(C)CC3)n2CCN1Cc1ccccn1 (stereo unspecified) | 53 |
| COc1cc(C(=O)N2CCC(Nc3cccnc3)CC2)ccc1C | -22.1 |
| Fc1cnc(N2CC[C@@H]3OC(COCc4cccnc4)CC[C@@H]32)nc1 (stereo partly specified) | 37.8 |
| CCn1cc(S(=O)(=O)N2CCN(S(=O)(=O)c3ccc(Br)s3)CC2)cn1 | 41 |
| Cc1cccc(-n2cc3nc(N4CCC(C)CC4)[nH]cc-3c2=O)c1 | 23.4 |
| Oc1nc(N2CCCC2)nc2c1CCN(Cc1cccnc1)CC2 | 24.8 |
| CC(C)(C)c1nc(CN(Cc2ccccc2F)C2CCCCC2)no1 | 35.3 |
| COc1c(CNCCC(=O)NC2CCCCC2)c(C(C)C)nn1C | -7.81 |
| CCn1cc(C(=O)n2nc(C)cc2C)c(S(=O)(=O)N2CCCCC2)n1 | 29.7 |
| Cn1cc(CCNC(=O)CCc2ccc3c(c2)OCO3)cn1 | 31.3 |
| Cc1cnccc1CN1Cc2ccccc2OC2(CCC(CO)CC2)C1 (stereo unspecified) | 41.2 |
| FC(F)(F)c1cc(C2CCCN(c3ncccn3)C2)n2ccnc2n1 (stereo unspecified) | 7.43 |
| CCc1cc(N2CCC(NC3CN4CCC3CC4)CC2)nc(N(C)C)n1 (stereo unspecified) | 62.4 |
| CC(C)CCc1nc(CNCC2CCCN2c2cccnn2)cs1 (stereo unspecified) | 61.3 |

| Compound | INHIBITION [%] |
| --- | --- |
| CC(C)(C)NCc1ccc(OCc2ccc3c(c2)OCCO3)cc1 | -47.8 |
| CN(C)CCN1CC(C(=O)N(C)Cc2cc3cc(F)ccc3[nH]2)CC1=O (stereo unspecified) | 52.2 |
| CCOCC1CN(C(=O)c2cscn2)Cc2cnn(CC3CC3)c21 (stereo unspecified) | 56.7 |
| Cc1cc(N2CCC(NCCOc3ccccc3)CC2)nc(C)n1 | 9.72 |
| CC(C)n1cc(CN(Cc2ccsc2)CC2CCCO2)cn1 (stereo unspecified) | 12.9 |
| C=Cn1ncc(CN2CCc3nc(-c4ccncc4)nc(O)c3C2)c1C | 17.1 |
| COC[C@]1(O)CCN(Cc2cnc(N3CCOCC3)nc2)CC1(C)C | 32.3 |
| Cn1ccc2ccc(C(=O)N3CC[C@@]4(O)CCCC[C@H]4C3)cc21 | 18.3 |
| Cc1nc(C(=O)N2CCOC(Cc3ccccc3)C2)co1 (stereo unspecified) | -48.5 |
| COCCN(C/C=C/c1ccccc1)Cc1ccccn1 | 27.8 |
| O=C(c1cscn1)N1CCC2(CCN(Cc3cccs3)CC2)C1 | -5.12 |
| CCC(C(=O)N1CCN(C(=O)N2CCOCC2)CC1)n1cccn1 (stereo unspecified) | 33 |
| CC(C)CN1C[C@H]2CCN(Cc3cccnc3)CC[C@H]2S1(=O)=O | 42.1 |
| CC(C(=O)NN1CCOCC1)n1nc(C(F)(F)F)c(Cl)c1C1CC1 (stereo unspecified) | 74.1 |
| CC(=O)N1CCCC1c1cncc(Oc2ccc(F)cc2)n1 (stereo unspecified) | 11.1 |
| Cc1cc(CN2CCN(CC(O)c3ccc4c(c3)OCO4)CC2)no1 (stereo unspecified) | -1.14 |
| Cc1cnn(CC2CCCN2Cc2coc(-c3ccc(F)cc3)n2)c1 (stereo unspecified) | 69.7 |
| Cc1oc(C(C)C)cc1C(=O)N1CCN(c2cnn(C)c(=O)c2)CC1 | 51.1 |
| Cn1cc(S(=O)(=O)N2CCCC2Cn2ccnc2)cn1 (stereo unspecified) | 34.4 |
| COCCN1CCCC(CCCc2ccccn2)(C(N)=O)C1 (stereo unspecified) | -58.7 |
| c1cncc(CN2CCN3C[C@H](Oc4cncnc4)C[C@H]3C2)c1 | 27.6 |
| Cc1noc(C)c1-c1cc(CC2CCN(C(=O)c3cc[nH]n3)C2)ncn1 (stereo unspecified) | 21.9 |
| CCN(Cc1cnn(C)c1)C[C@H]1CC[C@@H](Cc2cccc(C#N)c2)O1 | -15.7 |

| Compound | INHIBITION [%] |
| --- | --- |
| FC(F)(F)CCc1ccnc(N2CCN(Cc3ccccn3)CC2)n1 | 25.5 |
| COc1ccc2c(c1)sc(=NC(=O)CSCC(=O)Nc1nccs1)n2C | 51 |
| CC(C)C(C)NC(=O)Nc1ccc(F)c(C(N)=O)c1 (stereo unspecified) | 1.75 |
| Cc1ccc(F)c(C(=O)NC2CCC(N3C(=O)CCC3=O)CC2)c1 (stereo unspecified) | -35 |
| O=C(c1coc(COc2cccc3cnccc23)n1)N1CCSCC1 | 74.9 |
| CCOCc1ncn2c1CN(C(=O)c1ccoc1)CC2 | 39.2 |
| Cc1ccc(C)c(OC2CCN(C(=O)CNc3ccccc3Cl)CC2)c1 | 83.9 |
| O=C(CCn1ccnc1)N1CCCC(n2cncn2)C1 (stereo unspecified) | 49 |
| O=C(NCc1ccccc1)N1CCC2(CC(=O)N(c3ccccc3)C2)C1 (stereo unspecified) | -14.7 |
| Cc1cc(NC(=O)N2CCOCC2)nn1-c1ccccc1Cl | 33.4 |
| CN(CC(=O)NS(=O)(=O)c1ccc(F)cc1)Cc1ccccc1 | 50 |
| O=C(COCC(F)(F)F)NS(=O)(=O)c1ccc2c(c1)OCCCO2 | 63.5 |
| CN1CCC/C1=N\S(=O)(=O)c1ccc(NC(=O)c2ccc(Cl)cc2)cc1 | 15.6 |
| CC(C)N(CCNCc1ccc(C#N)cc1)C1CC1 | -8.45 |
| Clc1cc(CN2CCCC2Cn2cncn2)c2ncccc2c1 (stereo unspecified) | 22.9 |
| CC(=O)N1CCCC(c2ccc(Nc3nc(C)cc(C)n3)cn2)C1 (stereo unspecified) | 33.5 |
| CC(C)C(=O)N1CCC(n2nc(-c3ccco3)ccc2=O)CC1 | 61.7 |
| O=C1CC(c2cccnc2)c2c(c(C(=O)O)cn2-c2cccc(F)c2)N1 (stereo unspecified) | -18.3 |
| CCOc1ccc(CNCc2cccnc2N(C)C)cc1 | 39.7 |
| Cc1ccc(CNC(=O)NCc2cccnc2N(C)C)s1 | 15.5 |
| Cc1ncc2c(n1)CN(C(C(N)=O)c1ccc(F)cc1)CC2 (stereo unspecified) | 58.5 |
| Cc1ccccc1CNc1ccc(S(N)(=O)=O)c(C(F)(F)F)c1 | 93.4 |
| CC1CCC(NC(=O)CNC2(c3ccc(Br)cc3)CCOCC2)CC1 (stereo unspecified) | 12.8 |

| Compound | INHIBITION [%] |
| --- | --- |
| Cc1cc(N2CCC(Cc3cccnc3)CC2)ncn1 | 39.7 |
| Cc1csc(C(=O)N2CCC3(CC(N(C)c4ccncn4)C3)C2)c1 (stereo unspecified) | -10.8 |
| CNC(=O)c1ccc(C(=O)N2CCCC2c2c(C)nn(C)c2C)cn1 (stereo unspecified) | 31.2 |
| CC(O)(CNS(=O)(=O)Cc1ccon1)c1ccsc1 (stereo unspecified) | 1.98 |
| CN(C)C(=O)CN1CCCC(c2cncc(-c3cccc(Cl)c3)n2)C1 (stereo unspecified) | 35.2 |
| CSCC(=O)N1CCCC(n2ccnc2C(C)C)C1 (stereo unspecified) | 45.4 |
| NC(=O)c1csc(N2C[C@@H](CN3CCOCC3)[C@@H](CO)C2)n1 | 20.645 |
| CC(C)c1noc(-c2ccc(N(C)C3CCOCC3)nc2)n1 | -61.1 |
| Cc1c(Br)cnn1CCC(=O)N(C)Cc1c(Cl)cnn1C | 32.2 |
| Cc1nc(C(C)C)sc1C(=O)N1CCN(C2CCSCC2)CC1 | -21.3 |
| O=c1c(Cc2ccccc2)c(O)ccn1CCc1ccccc1 | 56.2 |
| CNC(=O)c1cc2c(nc1N(C)C)CCN(S(=O)(=O)C1CC1)CC2 | 9.3 |
| Cc1ccccc1N1CCCN(CC2(O)CCCNC2)CC1 (stereo unspecified) | 39.9 |
| O=c1cc(CSc2nnc[nH]2)nc2sc3c(n12)CCCC3 | 16.5 |
| Cn1c(CN2CCOC(Cn3cncn3)C2)nc2ccccc21 (stereo unspecified) | -4.93 |
| NC(=O)C1(c2cnccn2)CCCN1Cc1ccc(Cl)c(F)c1 (stereo unspecified) | -6.3 |
| CCc1ccc(C2CC(=O)Nc3c2c(=O)n(C)c2ncnn32)cc1 (stereo unspecified) | 0.207 |
| O=C(CCNC(=O)c1cnccn1)Nc1ncc[nH]1 | 59.1 |
| Cc1cccc(N2Cc3c(NC4CCCC4)ncnc3N(C)CC2=O)c1 | 7.66 |
| CNC(=O)c1cccnc1NCc1ccc(Cn2cccn2)cc1 | 21.9 |
| CCc1c(C)sc2c1c(N)nc(=O)n2CCN1CCOCC1 | -39.7 |
| N#Cc1ccc(NCCCOCC2CCCO2)c(F)c1 (stereo unspecified) | 6.02 |
| CCS(=O)(=O)NCc1cc(Br)c(OC)c(OC)c1 | 51.3 |

| Compound | INHIBITION [%] |
| --- | --- |
| CSCc1cc(F)ccc1CNCc1ncc[nH]1 | 63.3 |
| CC(C)NC(=O)N1CCc2nc(C(=O)NCc3ccccc3)sc2CC1 | 34.1 |
| Cc1cc(Cl)c(C)c(S(=O)(=O)N2CCN(Cc3ccccn3)CC2)c1Cl | 18.6 |
| Cc1cc(OCc2cccc(F)c2)ccc1NC(=O)C(C)NC(N)=O (stereo unspecified) | 48.3 |
| CCOCCOc1ccccc1C(=O)N1CCCC(c2ncc[nH]2)C1 (stereo unspecified) | -7.35 |
| Cc1ccccc1CSc1nc(N)cc(N2CCCC(C(N)=O)C2)n1 (stereo unspecified) | 41.3 |
| Cc1nnc2n1CCN(c1nn3cc(C(C)(C)C)nc3s1)C2 | -1.15 |
| Cn1nc(Cn2cccn2)c2c1CN(C1CCOCC1)C2 | 44.2 |
| CN(C(=O)C1CCOCC1)[C@@H]1CCC[C@@H](N2CCOCC2)[C@@H]1O | 38.2 |
| O=C(COC1CCCC1)NS(=O)(=O)c1ccc2c(c1)OCCCO2 | 8.64 |
| Cn1ccnc1-c1ccc(NCCC2COc3ccccc3O2)nn1 (stereo unspecified) | 34 |
| CC(C)N1[C@@H](C(=O)NCC2CC2)C[C@@H]2CN(Cc3ccco3)C[C@@H]21 | -11 |
| O=C1NCC(C(=O)Nc2ncc(Cc3ccccc3F)s2)N1 (stereo unspecified) | -17.4 |
| CCN(C)CC1CCN(C(=O)Nc2ccc(-c3csnn3)cc2)C1 (stereo unspecified) | -32.3 |
| Cc1nc(CN)cc(NCc2ccccc2-n2cncn2)n1 | 33.7 |
| COCCN(C)C[C@@H]1CN(C(=O)c2sc3ccccc3c2C)C[C@@H]1CO | 17.6 |
| Cc1nc(COCc2nc3c(o2)CN(C(=O)c2ccc[nH]2)C3)cs1 | -13.9 |
| O=C(c1cc(Br)ccc1-n1cnnn1)N1CCCCC1 | 24.2 |
| CN(c1nccc(-c2cnc3sc(Cl)cn3c2=O)n1)C1CCCCC1 | 38.2 |
